High-throughput results deposited in PubChem BioAssay by Sanford-Burnham Center for Chemical Genomics.
Rows were chosen to be rich in hits. Some 2.2% of all compounds tested hit in one or more screens of this group.
C8 TRAIL sens: caspase-8 TRAIL sensitization. 360,000 tested, 1% active. inhibition (viability loss, TRAIL sensitization), % at 10 µM. NB7+C8 cells + TRAIL, ATPlite viability luminescence. AID 624354;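 active means compounds causing at least 50% loss of cell viability in the single-dose screen, relative to plate controls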
iPSC survival up: hiPSC single-cell survival enhancement | ATPlite luminescence; 100% = ROCK inhibitor wells, 0% = DMSO | survival enhancement, % at 20 µM | 360,000 tested, 0.044% active | AID 602274; in the data active means survival enhancement above about 18%;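 further: cells exposed to compounds for 16 hours before the ATP read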
CF NFkB block: inhibitors of cystic fibrosis induced NF-kB; inhibition, % at 5 µM; KKLEB NF-kB-GFP reporter, PAF-induced, GFP fluorescence overnight; 360,000 tested, 0.86% active;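 active means at least 50% inhibition at 5 µM, scaled per plate between neutral and stimulator controls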;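 further: PAF is a Pseudomonas aeruginosa culture filtrate used as stimulus; plate controls were PAF-stimulated DMSO wells for no effect and unstimulated DMSO wells for full effect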
PPC-1+TRAIL kill: PPC-1 cancer cell killing with TRAIL present; PPC-1 cells + TRAIL, ATPLite viability luminescence; cell killing (% activity), % at 4 µM or 5 µM; 220,000 tested, 0.41% active; AID 1443;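 active means cell killing above 50% in the first pass at 4 µM, then a duplicate retest at 5 µM averaging 50% or more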;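 further: plate controls were cells with TRAIL plus DMSO for no effect and medium-only wells lacking cells for full effect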
KKLEB tox: reduces viability of KKLEB cystic fibrosis airway cells. AID 602141. KKLEB CF airway cells viability, ATPlite luminescence, overnight; hits give low values; cells stimulated with P. aeruginosa culture filtrate. 360,000 tested, 0.36% active. activity change (cytotoxicity), % at 5 µM;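 active means corrected activity change at or below -50% at 5 µM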
HIF-2a inh: blocks HIF-2a reporter activity. 786-0 RCC cells HIF-2a reporter, luciferase luminescence, overnight. inhibition, % at 18.8 µM. 360,000 tested, 0.72% active. AID 624352;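 active means inhibition of the luminescence signal of 40% or more relative to plate controls, in a single-dose primary screen at 18.75 µM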
* hit, by the source's call; . = not tested or not shown.

SMILES	C8 TRAIL sens	iPSC survival up	CF NFkB block	PPC-1+TRAIL kill	KKLEB tox	HIF-2a inh
COC(=O)c1cc2c(n1S(=O)(=O)c1ccc(C)cc1)C(=O)C(=O)c1[nH]cc(C(=O)OCc3ccccc3)c1-2	93*	-3	85*	.	-69*	33
C#CCOc1ccc(C2C3=C(CCCC3=O)N(CC(=O)O)C3=C2C(=O)CCC3)cc1Br	4	0	-6	.	2	35
CCN1C(=O)N[C@@H](c2ccco2)C(C(=O)OC)=C1C	-11	9	28	.	-1	-5
CC(NCc1ccccc1)c1ccccc1O (centres undefined)	3	0	4	-6	5	11
COc1ccc(CCn2c(SCC(=O)Nc3cc(C)on3)nc3ccsc3c2=O)cc1OC	9	-2	3	12	6	-4
COc1ccc(-c2nc(SC(C)C(=O)NCC3CCCO3)n[nH]2)cc1 (centres undefined)	8	0	26	.	-12	4
CCOc1ccc(N(CC(=O)NCCc2ccccc2)C(=O)CCC(=O)Nc2nccs2)cc1	-6	0	-34	.	6	8
Cc1nc(CC(C)C)cc(C(=O)N2CCCC(CNS(=O)(=O)c3cccs3)C2)n1 (centres undefined)	-9	1	-4	5	3	1
CC(C)c1nc2sc3c(NCc4ccco4)ncnc3c2c2c1COC(C)(C)C2	2	0	78*	4	-66*	27
Cc1cccc(NC(=O)COC(=O)c2ccc(S(=O)(=O)N3CCCC3)cc2)c1	-1	0	-13	.	-3	6
COc1ccc(CNC(=O)CCSCc2cccc(F)c2)cc1	1	0	-3	.	1	0
Cc1c(CCC(=O)N2CCC(C(=O)O)CC2)c(=O)oc2cc3oc4c(c3cc12)CCCC4	-14	0	10	.	-12	58*
CC(=C\c1ccccc1)/C=C1/SC(=S)N(CCCC(=O)O)C1=O	6	1	-6	.	22	91*
COc1ccc(NC(=O)c2cc3ccccc3oc2=O)c(OC)c1	17	0	-14	.	3	-197
NC(=S)NN=C1c2ccccc2-c2c(F)c(F)c(F)c(F)c21	71*	-2	9	.	-25	13
CC1(C)N=C(N)N=C(N)N1c1ccc(OCC(=O)N2CCOCC2)c(Cl)c1	83*	-2	7	.	-7	13
O=C(Nc1ccc(N2CCN(C(=O)c3ccco3)CC2)c(Cl)c1)c1cc2ccccc2o1	61*	-1	2	21	-4	-28
COc1cccc(C(=O)NC(=S)Nn2cnnc2)c1OC	-2	2	-5	-4	22	9
CC(=O)c1sc(NC(=O)C2(F)C(F)(F)C(F)(F)C(F)(F)C(F)(F)C2(F)F)nc1C	47	-1	65*	9	-52*	-26
Cc1ccccc1/C=N/Nc1nc2ccccc2[nH]1	1	3	-23	-5	6	-263
O=C(Nc1ccncc1)c1ccccc1F	0	24*	32	3	-7	24
CCOc1ccc(/C=C2\CCC(C3CCCC3)C2=O)cc1OC (centres undefined)	-5	1	-8	.	-5	-132
Cc1cccc(-c2cc3c(nn2)-c2ccccc2C3=O)c1	45	-1	-8	35	0	-172
Cc1cc(C)n(-c2nc(Nc3ccccc3C(F)(F)F)nc(-n3nc(C)cc3C)n2)n1	57*	0	38	17	-14	16
Cc1nc(Nc2ccccc2)sc1-c1ccccc1	66*	-4	-7	33	-16	-185
SMILES	C8 TRAIL sens	iPSC survival up	CF NFkB block	PPC-1+TRAIL kill	KKLEB tox	HIF-2a inh
CC(OC(=O)c1ccc2c(=O)n3c(nc2c1)CCC3)C(=O)Nc1ccc(C(N)=O)cc1 (centres undefined)	-19	26*	5	.	5	14
COc1ccccc1N1CCN(c2ccc3ccccc3n2)CC1	48*	-1	-2	.	-19	-85
COc1cccc(Cn2c(NCc3cccnc3)nc3c2c(=O)n(C)c(=O)n3C)c1	82*	-1	1	39	1	27
O=C(NC(=S)Nc1nc2ccccc2s1)c1ccco1	77*	-3	-27	11	-10	-215
CCOC(=O)C1CCN(S(=O)(=O)c2cc3c4c(c2)C(C)C(=O)N4CCC3)CC1 (centres undefined)	4	0	-20	.	0	15
O=C(CSc1nnc(NC(=O)C2CC2)s1)NCc1ccco1	-8	0	1	39	6	9
COc1ccccc1N=C1NC(=O)/C(=C/c2ccc(N(C)C)cc2)S1	49*	-1	14	.	-13	-230
Cc1cc(C)nc(Nc2nc(-c3ccccc3)cs2)n1	77*	0	5	.	-45	-79
CCOc1ccccc1Nc1nnc(SC(C)C(=O)Nc2nc(-c3ccccc3)cs2)s1 (centres undefined)	41	2	-13	14	9	-56
COc1cc(/C=N/NC(=O)c2ccc(CN3c4cccc5cccc(c45)S3(=O)=O)cc2)cc(OC)c1O	-6	0	69*	31	-80*	10
CCOC(=O)CSC1=N/C(=C\c2ccc(OC)c(OC)c2)C(=O)N1C	-3	2	6	13	-2	24
COc1ccccc1CNC(=O)c1ccc2ccccc2n1	-1	0	8	.	-2	-31
CC(=O)OCC(=O)C1=CCC2C3CCC4=CC(=O)C=CC4(C)C3(F)C(OC(C)=O)CC12C (centres undefined)	-5	1	36	.	-4	21
Cc1ccccc1C(=O)O/N=C(\N)Cc1cccs1	92*	0	-13	.	11	-153
O=C1C=C(N2CCOCC2)c2ccccc2C1=O	93*	0	85*	.	-76*	37
C=C(C)CSc1nnc2n(Cc3ccccc3)c(=O)c3c4c(sc3n12)CCC4	85*	-4	17	9	-16	12
CC(=O)c1cccc(NS(=O)(=O)c2ccc(N/C=C\C(=O)c3ccc(C)cc3)cc2)c1	34	-1	-5	11	2	6
COc1ccc(CCNc2cc(N3CCN(C(=O)c4ccc(C)cc4)CC3)ccc2[N+](=O)[O-])cc1OC	.	.	.	40	.	.
O=C(Nc1ccc(Cl)c([N+](=O)[O-])c1)c1ccc(NCCCN2CCOCC2)c([N+](=O)[O-])c1	56*	-4	-21	12	-18	-10
Cc1[nH]n(-c2ccccc2)c(=O)c1/C=N\NC(=O)C1COc2ccccc2O1 (centres undefined)	85*	-2	-2	72*	-4	-107
CCOC(=O)c1sc(NC(=O)Nc2cccc(Cl)c2)cc1C	55*	-3	60*	18	-64*	-303
O=[N+]([O-])c1ccc(Cl)c(S(=O)(=O)NCCc2ccccn2)c1	10	-3	-1	.	9	-1
COc1ccc(C2=CC(=O)C[C@H](c3ccc(OC)c(OC)c3)C2)cn1	-9	46*	8	.	-20	10
Cc1cc(NC2CCCC2)n2ncc(-c3ccccc3)c2n1	59*	0	8	.	-42	-21
